This passage reports displacement results from PubChem BioAssay AID1240 (Sanford-Burnham Center for Chemical Genomics, 2008).

SMILES strings stand for the structures. About 800 (1.6%) of roughly 50,000 compounds showed an effect of 50% or more. Shown is part of a subset that was picked to be rich in strong results.

For this assay, the target named is Bcl-2-like protein 10 (Homo sapiens) (UniProt Q9HD36). The experiment in a line: TR3 peptide-Bcl-B binding displacers, biochemical primary FP assay, phenotype converters (AID 1240).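 Also: 0% = Bcl-B with tracer peptide and DMSO and 100% = tracer peptide lacking Bcl-B.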 As to conditions: GST-Bcl-B / FITC-TR3 peptide fluorescence polarization; stronger effect = higher value; compound at 3.75 mg/L.
Sequence of Bcl-2-like protein 10 (Homo sapiens) (Q9HD36 whole entry, looked up): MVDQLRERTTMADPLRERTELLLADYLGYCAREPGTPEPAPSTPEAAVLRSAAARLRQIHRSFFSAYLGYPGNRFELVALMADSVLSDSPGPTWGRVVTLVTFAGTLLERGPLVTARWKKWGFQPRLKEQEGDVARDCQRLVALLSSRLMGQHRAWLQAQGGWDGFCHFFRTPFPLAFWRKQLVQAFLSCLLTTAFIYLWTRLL
On to `O=C(O/C(=C/c1nccn1Cc1ccc(Cl)cc1)c1ccccc1)c1ccccc1`, for which the displacement is -1.2%.
Consider `O=C(Nc1ccc2nn(-c3ccc(Cl)cc3)nc2c1)c1cccnc1`, for which the displacement was 29.6%.
With `O=c1c2c(nc3cc(-c4ccc(Br)cc4)[nH]n13)CCS2` the figure was -9.1%; with `Cn1c(=O)c(N)c2c3c(cccc31)C(=O)c1ccccc1-2`, 154%.
With `Cc1cc(C)cc(N2C(=O)NC(=O)/C(=C\c3ccc(Cl)cc3)C2=O)c1` the figure was 16.4%.
Next, `Cc1ccc2c(c1)NC(c1ccc(C)o1)C1=C(CC(C)(C)CC1=O)N2` (stereo not given): 88.5%; `COc1ccc(/C=C2\SC(=S)N(CCCC(=O)Nc3c(C)n(C)n(-c4ccccc4)c3=O)C2=O)cc1`: 120%; `COc1ccc(NC(=O)CN(c2ccccc2Cl)S(C)(=O)=O)cc1OC`: 3.6%.
Take `C=C(C)C1CC=C(C)/C(=N/NC(=O)c2cccc(C)c2)C1` (stereo not given): the displacement stood at 14.9%.
Next, `CCOC(=O)C1=C(C)N=c2s/c(=C\c3ccc(NC(C)=O)cc3)c(=O)n2C1c1ccc(OC)c(OC)c1` (stereo not given): 88.9%.
Turning to `CC(=O)C12CCCCC1CC1C3CC(C)[C@@]4(O)CC(O)CCC4(C)C3CCC12C` (stereo not given in full), the displacement turned out to be 0%.
With `Cc1oc2c(CN3CCCC3)c(O)ccc2c(=O)c1-c1nc2ccccc2s1` the figure was 12.7%; with `O=C(CN1C(=O)c2ccc([N+](=O)[O-])cc2C1=O)N1CCCCC1`, -9.1%; with `CCCC(C)NS(=O)(=O)c1ccccc1[N+](=O)[O-]` (stereo not given), 3%.
Next, `CCOc1c(Br)cc(/C=C2N=C(/C=C/c3ccccc3)OC/2=O)cc1OC`: 105%.
With `O=C(CN1C(=O)/C(=C/c2ccccc2)SC1=S)Nc1cccc(Br)c1`, the displacement was 11.9%.
Next, `O=c1c2c3c(sc2[nH]c(=S)n1-c1ccccc1)CCC3`: -2.5%.
Next, `CCCCCCC(=O)Nc1nnc(CC(C)C)s1`: -12.9%.
Next, `Cc1ccccc1-n1c(O)c(C=NCCCn2ccnc2)c(=O)[nH]c1=O`: -3.4%.
As to `COc1ccc(N2C(=O)C3C4C=CC(C4=C(C)C)C3C2=O)cc1` (stereo not given), the displacement was found to be 120%.
For `CCCOc1ccccc1/C=C1\N=C(c2ccccc2)OC1=O`, the displacement was found to be 64%.
With `Cc1cccc(C(C)C)c1NC(=O)COc1ccc(Cl)cc1Cl` the figure was 13.3%; with `COc1ccc(/C=C2/C=C(c3ccccc3)OC2=O)cc1`, -15.2%.
With `O=C(CSc1nc2ccccc2o1)NCc1ccco1` the figure was -19.3%.
Turning to `O=[N+]([O-])/C=C/c1ccc(-c2ccc(Cl)cc2)o1`, the displacement was 14.7%.
With `CC(=O)NC1=NC(=O)/C(=C\c2ccc(C)o2)S1` the figure was 96%; with `COc1ccc(NC(=O)CN(c2cc(OC)ccc2OC)S(C)(=O)=O)cc1`, 13.1%.
For `c1ccc2c(c1)nc(N1CCOCC1)c1ccccc12`, the displacement was found to be -0.6%.
With `O=C1/C(=C/C2CC=CCC2)SC(=S)N1C1CCS(=O)(=O)C1` (stereo not given) the figure was 9.6%; with `COc1cc(C(=O)Nc2nnc(CC(=O)NCc3ccccc3)s2)cc(OC)c1OC`, -14%; with `Cc1ccc(N2C(=O)NC(=O)/C(=C/c3ccc(C)c([N+](=O)[O-])c3)C2=O)cc1`, -16.7%.
With `Cc1ccc(C(C)C)c(OCC(=O)Nc2ccc(NC(=O)c3ccccc3Cl)cc2)c1` the figure was -2.1%; with `CCOC(=O)c1c(NC(=O)C(C)N2C(=O)c3ccccc3C2=O)sc2c1CCC(C)C2` (stereo not given), 2.5%.
Next, `Cc1ccc(-c2[nH]n3c(=O)c4c(nc3c2C)CCC4)cc1`: 60.8%; `CCOC(=O)C1=C(C)N=c2s/c(=C\c3ccc(O)c(OC)c3)c(=O)n2C1c1ccc(OC)cc1` (stereo not given): 4.2%.
`CSc1ccc(/C=N\NC(=O)c2cnccn2)cc1`: the displacement was found to be 109%.
With `COC(=O)C1=C(C)N(C)C(C)=C(C(=O)OC)C1c1ccc(Br)cc1` the figure was -10.8%; with `CCN(CC)c1ccc(/C=C2\C(=O)NC(=O)N(c3ccc(Br)c(C)c3)C2=O)o1`, 42.6%.
Next, `CC1=C(C(=O)OC(C)C)C(c2ccc(Cl)c(Cl)c2)N2C(=O)CCSC2=N1` (stereo not given): 15.3%; `O=C(c1ccccc1)N1CCN(Cc2cccc(Oc3ccccc3)c2)CC1`: -8.8%.
Next, `COc1cc(C2/C(=C(\O)c3ccc(F)cc3)C(=O)C(=O)N2c2nncs2)ccc1O` (stereo not given): 8.3%; `COc1ccc(NC(=O)c2cnccn2)cc1`: 105%.
As to `O=c1c2c(nc3cc(-c4cccc(Cl)c4)[nH]n13)CCS2`, the displacement came to 34.8%.
With `Cc1ccc2[nH]c(O)c(N=NC(=O)c3cc4ccccc4nc3C)c2c1` the figure was 5.5%; with `CSc1ccc(/C=C(/C#N)C(=O)Nc2cccc(Br)c2)cc1`, 80.3%; with `COC(=O)c1ccc(C(=O)OC)c(NC(=O)COc2ccc(Cl)cc2C)c1`, 5.4%.
Next, `CCOc1cccc(=O)c2c(C)oc(C)c12`: 16.8%; `O=C(NC(=S)Nc1ccc2c(c1)-c1ccccc1C2)c1ccccc1`: 51.9%.
With `O=C(/C=C/c1ccc(-c2ccccc2Cl)o1)c1ccc(F)cc1` the figure was 6.5%; with `CCc1ccc(-n2c(C)cc(/C=C3/NC(=O)NC3=O)c2C)cc1`, -6.3%; with `CN1C(=O)NC(=O)/C(=C/c2ccc(-c3ccc(Cl)cc3)o2)C1=O`, 37%.
Turning to `CCN(CC)c1ccc(/C=C(\C#N)C(=O)Nc2ccc(OC)cc2)c(OC)c1`, the displacement is -6.6%.
Next, `COc1ccc(CCC(=O)Nc2cc(Cl)cc(Cl)c2)cc1`: 0.3%; `CCOC(=O)CNC1CC(C)(C)NC(C)(C)C1`: -1.2%.
With `O=C(Nc1ccc(Cl)cn1)c1ccc(-c2ccc([N+](=O)[O-])cc2)o1` the figure was 13.9%.
With `CCOC(=O)C1=C(C)N=c2s/c(=C\c3ccc(Br)o3)c(=O)n2C1c1cccc(OC)c1` (stereo not given) the figure was 10.7%.
Consider `CCCCNC(=O)/C(=C/c1ccc(C)o1)NC(=O)c1ccccc1`, for which the displacement was 13.1%.
Take `COc1ccc(C(=O)Nc2ccccc2C(=O)NCCCn2ccnc2)cc1`: the displacement was found to be 11.9%.
Next, `CC(C)OC(=O)c1ccc(NC(=O)c2cncc(Br)c2)cc1`: 12.3%; `Cc1ccc(/C(O)=C/c2nc3ccccc3oc2=O)o1`: 116%.
With `CCNC(=O)/C=C/c1cn(-c2ccccc2)nc1-c1ccccc1` the figure was 9.4%.
Next, `COc1ccccc1NC1=C(Cl)C(=O)N(c2ccc(C)cc2C)C1=O`: 8.3%; `CSc1nnc2c(n1)OC(c1ccc(OCc3ccccc3)cc1)Nc1ccccc1-2` (stereo not given): 7.4%.
Turning to `C=C(C)CSc1nc2sc3c(c2c(=O)n1CC(=C)C)CC(C)(C)OC3`, the displacement was -10.4%.
As to `COc1ccc(C)cc1NC(=O)COc1ccc(Br)cc1C`, the displacement was found to be 7.7%.
Next, `CC(C)NC(=O)C12CC3CC(C1)CC(C(=O)NC(C)C)(C3)C2`: 1.3%; `O=C(Nc1ccc(Cc2ccncc2)cc1)c1ccc(-c2ccc(Br)cc2)o1`: 109%; `CN1C(=O)/C(=C\c2ccccc2OCCOc2ccc([N+](=O)[O-])cc2)SC1=S`: 133%.
Next, `COc1cc(/C=C2\SC(N)=NC2=O)cc(Br)c1OC`: -25.9%; `Cc1ccc(-c2cc(-c3ccncc3)c(C#N)c(N)c2C#N)cc1`: 21.2%; `c1ccc(C2=Nc3ccccc3NC(c3ccccc3)C2)cc1` (stereo not given): -26.7%.
Next, `COc1ccc2c(Cl)c(C(=O)N/N=C/c3ccccn3)sc2c1`: 7.8%.
With `Cc1ccc(-n2nc3cc(C)c(NC(=O)c4ccccc4)cc3n2)cc1`, the displacement was -4.4%.
Take `Cc1nc2cc(-c3ccco3)[nH]n2c(=O)c1C`: the displacement was 17%.
For `O=c1/c(=C\c2ccc(OCc3ccc([N+](=O)[O-])cc3)cc2)sc2nc3ccccc3n12`, the displacement was 4.5%.
Next, `CCOC(=O)c1c(-c2ccc(C)cc2)csc1NC(=O)C(C)(C)C`: 7.5%; `COc1ccc(/C=C2/C=C(c3ccccc3)OC2=O)c(OC)c1`: -30%.
Next, `O=C(N/N=C\c1ccc(Cl)c(Cl)c1)c1cnccn1`: -7.3%.
With `Cc1ccsc1/C=C1\SC(=S)N(C(C)c2ccccc2)C1=O` (stereo not given) the figure was -6.6%.
With `c1ccc2nc(NCc3ccncc3)ccc2c1`, the displacement was -8.8%.
With `CN(C)/C(=N\S(=O)(=O)c1ccc(Br)cc1)c1ccccc1` the figure was 96.8%; with `C/C(=N\NC(=O)COc1ccc(Cl)cc1Cl)c1cccnc1`, 1.9%.
Next, `CC(=O)Oc1ccccc1/C=C1\C=C(c2ccc(Br)cc2)OC1=O`: 12%.
With `Cc1oc2ccc(OCc3c(F)cccc3Cl)cc2c1C(=O)O`, the displacement was 11.7%.
Next, `CCN1CCN(CC(O)CN2CCn3c4c(c5cc(C)ccc53)CCCC42)CC1` (stereo not given): 24.7%; `CC(=O)c1cc(F)c(N2CCN(C(=O)c3cccs3)CC2)cc1C`: 80%; `O=C(c1sc2ccccc2c1Cl)N1CCN(Cc2ccc3c(c2)OCO3)CC1`: 0.4%.
With `Cc1ccc(-n2ccc(N)c(C#N)c2=O)cc1`, the displacement was 3.3%.
Next, `O=C(O)CCCCCN1C(=O)C(O)=C(C(=O)/C=C/c2ccccc2)C1c1ccccc1F` (stereo not given): 1.5%.
On to `COc1ccc(/C=C2\SC(=NCc3ccccc3)N(Cc3ccccc3)C2=O)cc1OC`, for which the displacement is 7.1%.
With `COc1ccc(-c2ccc(/C=C3/C(=O)NC(=O)N(c4ccc(C)cc4)C3=O)o2)c([N+](=O)[O-])c1` the figure was 83.5%.
Next, `N#C/C(=C/c1ccc(O)cc1)C(=O)Nc1cccc(Br)c1`: -32.7%.
Next, `COc1ccc(C2/C(=C(\O)c3ccc(F)cc3)C(=O)C(=O)N2c2nncs2)cc1` (stereo not given): 11%; `CCOc1ccc(N2C(=O)NC(=O)/C(=C\c3ccc(N(CC)CC)cc3OC)C2=O)cc1`: 55.1%.
As for `Cc1cc(OCCN2CCCC2)ccc1Cl`, the displacement is -2.8%.
With `COc1ccccc1/C=C1\SC(=S)N(C2CCS(=O)(=O)C2)C1=O` (stereo not given) the figure was 137%.
Consider `Cc1ccc(N2C(=O)c3ccc(C(=O)O)cc3C2=O)nc1`, for which the displacement is -10.6%.
In the case of `CCOc1cc([N+](=O)[O-])cc(/C=C2/SC(=S)NC2=O)c1O`, the displacement was 14%.
With `O=C(Nc1nc(-c2ccc(F)cc2)cs1)c1ccc(S(=O)(=O)N2CCCCCC2)cc1` the figure was 129%.
Regarding `Cc1ccc(C(=O)Nc2cc(-c3cccc(C)c3)[nH]n2)cc1`, the displacement was determined as 6.2%.
Next, `CSc1ccc(/C=c2\sc3nc4ccccc4n3c2=O)cc1`: 7.3%; `CCOc1cc(C(=S)N2CCOCC2)ccc1OC(=O)c1cccc([N+](=O)[O-])c1`: 8.7%.
Next, `Cc1cc(/C=C2\C(=O)NC(=O)N(c3cccc(F)c3)C2=O)c(C)n1-c1cccc([N+](=O)[O-])c1`: 12.3%; `O=C(O)CSCCCN1C(=O)c2cccc3cccc(c23)C1=O`: 8%; `C=C1CC(C)OC(c2ccccc2O)C1` (stereo not given): -4.4%.
